About 8,600 (12%) of roughly 69,000 compounds showed an effect of 50% or more. This excerpt belongs to a sample that is enriched for strong results.
Test system: Plasmodium berghei
Test: Screen against P. berghei liver stage (PbLuc), transformed with Luciferase, at 10uM
Format: functional, HepG2
Settings: tested at 10 uM

Structure (SMILES) | INHIBITION [%]
Cc1cc2nc(C(C)C)cc(N3CCC(Oc4ncccn4)CC3)n2n1 | -17.1
COCC(=O)N1CCCn2c(CN3CCCCC3)nnc2C1 | 20.1
Cn1cc(C2CC(=O)NC23CCN(C(=O)Cc2ccccn2)CC3)cn1 (configuration not stated) | -7.29
COc1ccc(CN(Cc2cncn2C)CC2CCCO2)c(OC)c1 (configuration not stated) | 50
CC(C(=O)Nc1ccnn1C(C)C)N1CCN(Cc2ccccc2)CC1 (configuration not stated) | -8.07
CC(C)Cc1nc(C[S+]([O-])CC(=O)NCc2ccccc2)no1 (configuration not stated) | -5.1
Cc1oc(-c2ccco2)nc1CN1CCc2cnc(C(C)C)nc2C1 | 21.9
Fc1ccccc1CN1C[C@@H](OCc2ccncc2)[C@H]2OCCC[C@H]21 | 23.5
CCNC(=O)CCC(=O)NC1(c2cccc(C(F)(F)F)c2)CCC1 | 23.9
c1cc(CN2CCOC[C@H]2c2nc(-c3ccncc3)c[nH]2)ccn1 | -7.59
c1cncc(CN2CCn3c(Cn4cncn4)cnc3C2)c1 | 31.1
CCn1cnnc1CNS(=O)(=O)N1CCCC1c1ccc(C)o1 (configuration not stated) | 2.79
Cc1ccc(CNC2CCCc3c2cnn3C)s1 (configuration not stated) | -10.8
COc1ccccc1CN(C)Cc1ccnc(C2CCCO2)n1 (configuration not stated) | 14.755
O=C(c1cccnc1)N1CCC(Oc2cccc(C(F)(F)F)c2)CC1 | 27.6
CNC(=O)[C@H]1CC[C@@H]2[C@@H](CCN2c2ncccn2)O1 | 47.5
Cc1ncc(CNCC(=O)NC2CCCCC2)n1-c1ccccc1 | 65
Cc1ccc(S(=O)(=O)N(CCO)C2CC2)cc1N(C)C | 21.3
Cc1noc(-c2ccnc(N3CCC(N4CCCC4)CC3)c2)n1 | 48.5

Structure (SMILES) | INHIBITION [%]
CCn1nc(C)cc1C(=O)N1C[C@@H](CN(C)C)[C@@H](CO)C1 | 38.7
CC(C)c1ccc2c(c1)CCCN2C(=O)CN(C)S(C)(=O)=O | 48.3
O=C(Cc1ccsc1)N1Cc2nc(CN3CCCCC3)oc2C1 | 31.5
c1ccc(CCN2CCN(C3CCOC4(CCOCC4)C3)CC2)cc1 (configuration not stated) | 36.8
Cc1nc(C2CCN2c2ncccn2)cc(N(C)C)n1 (configuration not stated) | 10.9
Cc1cccc(SC2CCN(Cc3nc(CC4CC4)no3)CC2)c1 | 11.9
CN(C)CCOCC1CN(Cc2ccsc2)Cc2ccnn2C1 (configuration not stated) | 11.4
Fc1cccc(CN2CCC(c3noc(-c4cnccn4)n3)CC2)c1F | -11.4
Cc1nc(C2CCCN(C(=O)c3sc(C)nc3C)C2)no1 (configuration not stated) | 43.4
Cn1c(N)nnc1SCc1ccc(Cl)cc1Br | 11.6
CNC(=O)c1cc(NC(=O)Nc2cnn(CC(C)C)c2)ccc1F | 1.56
Cc1nc(CN2CCCC(N(C)CCCc3ccccc3)C2)no1 (configuration not stated) | -11.4
COCCOCC(C)NC(=O)COc1nn(C)c2nc(C)cc(C)c12 (configuration not stated) | 9.63
Cc1ccsc1CN1CCc2c(nc(N3CCCCC3C)[nH]c2=O)C1 (configuration not stated) | 85.7
OCCOc1ccc(NCc2cccc3cn[nH]c23)cn1 | -1.45
O=C1NCCN2CCN(C(=O)NCCc3ccccc3)CC12 (configuration not stated) | 61.1
CC(C)CCC(=O)NC(C)c1nnc2n1CCCCC2 (configuration not stated) | 53.8
Cc1[nH]c2ccc(CNc3cc(C(=O)NC(C)C)ccn3)cc2c1C | 55.4
OC1(CN2CCCC2)COCCN(c2nnc(-c3ccccc3)s2)C1 (configuration not stated) | 26.6

Structure (SMILES) | INHIBITION [%]
CN(Cc1ccc(CCC(C)(C)O)cc1)Cc1cccnc1 | 57.1
COCCCNC1N=C(n2nc(C)cc2C)Nc2sc3c(c21)CCCC3 (configuration not stated) | 88.8
C1CC(CN2CCc3c(nnn3CC3CC3)C2COCC2CC2)C1 (configuration not stated) | 43.3
CCOc1ncnc2c1CCN(Cc1cccs1)CC2 | 36.2
Cc1ccsc1C(O)CNC(=O)Cc1ccc(F)cc1 (configuration not stated) | 56
c1ccc([C@@H]2CN(Cc3ccncc3)C[C@H]2c2cc[nH]n2)cc1 | 27.2
CNc1ncccc1CN1CCCCC1c1ccnc(N)n1 (configuration not stated) | 32.3
Cc1ccc(CN2CC[C@H]3OCC[C@@]3(COCC(=O)N(C)C)C2)s1 | 54.8
O=C(Nc1ccccc1)C1=CC2(CCNCC2)c2ccccc21 | 48.2
COCCNC(=O)c1cc(-c2cc[nH]n2)n2ccccc12 | -22.5
COc1ccc(C(C)NCc2ccsc2)cc1Cn1cccn1 (configuration not stated) | 10.6
Cc1ccsc1C(=O)NCc1cccnc1N(C)CCc1ccccn1 | 9.91
O=C(CN1CCOC(Cn2cncn2)C1)NCc1cccs1 (configuration not stated) | 34.05
CCCC(=O)N(CCCN1CCOCC1)c1nc2c(C)ccc(Cl)c2s1 | 42.7
CC1c2ncc(Cn3cncn3)n2CCN1C(=O)c1ccsc1 (configuration not stated) | 52
CN1CCN(CC2(O)CCCN(C(=O)Cc3cccc(O)c3)CC2)CC1 (configuration not stated) | -2.09
CC1(C)CC(n2cc3nc(N4CCCC4)[nH]cc-3c2=O)CC(C)(C)N1 | 64.8
Cc1cc(NC(=O)CN2CCCC2c2noc(C(C)C)n2)on1 (configuration not stated) | -7.31
CCNC(=O)C1(Cc2cc(-c3ccc(C)cc3)no2)CCCN(C)C1 (configuration not stated) | 23

Source: ChEMBL document CHEMBL4513216, “Probing the Open Global Health Chemical Diversity Library for Multistage-Active Starting Points for Next-Generation Antimalarials” (ACS Infect Dis, 2020)
